According to PubChem BioAssay (Tox21):
Records with an inconclusive call do not appear. Active and inactive are the calls of the source. Unless noted, calls come from the whole dose curve; as a rule, active = well fitted curve in the direction sought with a large enough effect in the repeat runs; inconclusive = weak or mixed curves; inactive = flat fitted curve, though single readings scatter.

Columns and labels:
[1] = qHTS assay to test for compound auto fluorescence at 535 nm (green) in HEK293 cells (AID 720680)
[2] = qHTS assay to test for compound auto fluorescence at 460 nm (blue) in HEK293 cell free culture (AID 720681)
Summary of the method: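 Blue fluorescence (Ex 405/Em 460 nm, triamterene-equivalent) was read immediately after pin transfer of compound or DMSO into medium (DMEM, 10% FBS) without cells.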

[3] = qHTS assay to test for compound auto fluorescence at 535 nm (green) in HEK293 cell free culture (AID 720682)
Summary of the method: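 Cell-free medium (DMEM, 10% FBS) receives compound or DMSO by pintool. Plate read directly at Ex 485/Em 535 nm. Signal converted to fluorescein equivalency.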

[4] = qHTS assay to test for compound auto fluorescence at 590 nm (red) in HEK293 cell free culture (AID 720683)
Summary of the method: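 Red-channel autofluorescence of compounds in culture medium (DMEM, 10% FBS), no cells, measured at 540/590 nm. Rose Bengal sodium is the reference fluorophore for equivalence.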

[5] = qHTS assay to test for compound auto fluorescence at 590 nm (red) in HepG2 cell free culture (AID 720684)
Summary of the method: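 Cell-free; medium MEM + 10% FBS; compound or DMSO added by pintool; read Ex 540/Em 590 nm; Rose Bengal sodium as red reference fluorophore.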

[6] = qHTS assay to test for compound auto fluorescence at 460 nm (blue) in HepG2 cell free culture (AID 720685)
Summary of the method: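 Cell-free plates of MEM plus 10% FBS received 23 nL compound or DMSO vehicle; blue-channel (405/460 nm) intensity scored against triamterene as reference fluorophore.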

[7] = qHTS assay to test for compound auto fluorescence at 460 nm (blue) in HepG2 cells (AID 720687)
Summary of the method: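 Blue-channel autofluorescence (Ex/Em 405/460 nm, triamterene-equivalent) was measured after 1 hr compound exposure at 37 C, 5% CO2. Cells were HepG2, plated overnight at 37 C in MEM plus 10% FBS.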

[8] = molecular target: Glucocorticoid receptor (Homo sapiens) (UniProt P04150); experiment: qHTS assay to identify small molecule agonists of the glucocorticoid receptor (GR) signaling pathway (AID 720691; active = well fitted activation curve with a large enough effect in the signal ratio in the repeat runs, not every such curve was filed as active; the % refers to the signal ratio)
Summary of the method: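 Agonist-mode qHTS in HeLa cells stably expressing a glucocorticoid-response-element beta-lactamase reporter. Fluorescence intensity read with FRET substrate (2 h, room temperature) after 18 h compound treatment at 37 C.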

[9] = qHTS assay to test for compound auto fluorescence at 535 nm (green) in HepG2 cell free culture (AID 720686)
[10] = molecular target: Glucocorticoid receptor (Homo sapiens) (UniProt P04150); experiment: qHTS assay to identify small molecule antagonists of the glucocorticoid receptor (GR) signaling pathway (AID 720692; active = well fitted inhibition curve with a large enough effect in the signal ratio in the repeat runs, not every such curve was filed as active; the % refers to the signal ratio)
Summary of the method: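 Inhibition of dexamethasone-driven (5 nM final) beta-lactamase expression was measured in GRE-reporter HeLa cells over 18 h at 37C. Fluorescence was read after 2 h with the B/G FRET substrate at room temperature.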
% is set by controls: 0 for no effect and ±100 for the full control effect.

Sequence of Glucocorticoid receptor (Homo sapiens) (P04150 whole entry, looked up): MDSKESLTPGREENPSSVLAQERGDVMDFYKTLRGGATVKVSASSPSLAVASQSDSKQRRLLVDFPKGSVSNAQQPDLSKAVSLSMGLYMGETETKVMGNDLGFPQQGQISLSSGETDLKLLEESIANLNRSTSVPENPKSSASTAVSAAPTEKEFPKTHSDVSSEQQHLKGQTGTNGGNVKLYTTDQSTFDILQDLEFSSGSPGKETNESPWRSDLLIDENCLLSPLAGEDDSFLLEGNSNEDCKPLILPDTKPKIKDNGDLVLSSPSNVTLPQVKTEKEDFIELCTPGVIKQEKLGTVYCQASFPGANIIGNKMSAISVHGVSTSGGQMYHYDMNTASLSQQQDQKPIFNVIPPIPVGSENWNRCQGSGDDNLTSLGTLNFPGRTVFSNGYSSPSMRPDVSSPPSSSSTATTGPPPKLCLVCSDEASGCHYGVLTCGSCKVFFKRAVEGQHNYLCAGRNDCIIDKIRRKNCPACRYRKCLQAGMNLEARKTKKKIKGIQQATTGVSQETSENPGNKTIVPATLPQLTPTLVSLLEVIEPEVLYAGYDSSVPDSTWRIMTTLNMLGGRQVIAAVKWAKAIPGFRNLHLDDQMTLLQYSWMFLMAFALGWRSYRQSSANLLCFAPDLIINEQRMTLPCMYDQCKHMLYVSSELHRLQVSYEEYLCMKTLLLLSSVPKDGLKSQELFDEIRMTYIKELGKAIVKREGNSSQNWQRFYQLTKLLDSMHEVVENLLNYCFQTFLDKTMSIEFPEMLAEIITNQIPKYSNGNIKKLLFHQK

CCc1ncc(C)[nH]1
inactive: outcome [1] | outcome [2] | outcome [3] | outcome [4] | outcome [5] | outcome [6] | outcome [7] | Potency [8]

CCC(C)SSC(C)CC (stereo not given)
inactive: outcome [1] | outcome [2] | outcome [3] | outcome [4] | outcome [6] | outcome [9] | outcome [7] | outcome [10]

CCCCCCC(=O)c1ccccc1
inactive: outcome [1] | outcome [2] | outcome [3] | outcome [5] | outcome [6] | outcome [9] | outcome [7]

O=C1CC2(CCCC2)CC(=O)N1CCNCC1COc2ccccc2O1 (stereo not given)
inactive: outcome [1] | outcome [2] | outcome [3] | outcome [4] | outcome [6] | outcome [9] | outcome [7]

CC(CC(=O)Cl)CC(C)(C)C (stereo not given)
inactive: outcome [1] | outcome [2] | outcome [3] | outcome [4] | outcome [6] | outcome [9] | outcome [7]

CNC(C)=O
inactive: outcome [1] | outcome [2] | outcome [3] | outcome [4] | outcome [6] | outcome [7] | Potency [8]

CCCC(=O)OC
inactive: outcome [1] | outcome [2] | outcome [3] | outcome [4] | outcome [6] | outcome [9] | outcome [7]

CC(C)C[P+](C)(CC(C)C)CC(C)C
inactive: outcome [1] | outcome [2] | outcome [3] | outcome [4] | outcome [6] | outcome [9] | outcome [7]

CC(O)C(CO)C(C)O (stereo not given)
inactive: outcome [1] | outcome [2] | outcome [3] | outcome [4] | outcome [6] | outcome [9] | outcome [7] | Potency [8] | outcome [10]

NC[C@H]1O[C@H](O[C@H]2[C@H](O)[C@@H](O[C@H]3O[C@H](CO)[C@@H](O)[C@H](N)[C@H]3O)[C@H](N)C[C@@H]2N)[C@H](N)[C@@H](O)[C@@H]1O
inactive: outcome [1] | outcome [2] | outcome [3] | outcome [4] | outcome [5] | outcome [6] | outcome [7] | Potency [8] | outcome [10]

C[C@@H](CN1CC(=O)NC(=O)C1)N1CC(=O)NC(=O)C1
inactive: outcome [1] | outcome [2] | outcome [3] | outcome [4] | outcome [6] | outcome [9] | outcome [7]

Nc1cc(S(=O)(=O)O)ccc1O
inactive: outcome [1] | outcome [2] | outcome [3] | outcome [4] | outcome [6] | outcome [9] | outcome [7] | Potency [8] | outcome [10]

O=S(=O)(O)c1ccc(Cl)cc1
inactive: outcome [1] | outcome [2] | outcome [3] | outcome [4] | outcome [6] | outcome [9] | outcome [7] | outcome [10]

CC(=O)Nc1ccc(OCCOCCOc2ccc(NC(C)=O)cc2)cc1
inactive: outcome [1] | outcome [2] | outcome [3] | outcome [4] | outcome [6] | outcome [9] | outcome [7]

C/C(=N\O)c1ccc(OCC(=O)N2CCCCC2)cc1
inactive: outcome [1] | outcome [2] | outcome [3] | outcome [4] | outcome [6] | outcome [7]

CCCCN1C(=O)c2ccccc2C1=O
inactive: outcome [1] | outcome [2] | outcome [3] | outcome [4] | outcome [5] | outcome [6] | outcome [7] | Potency [8]

CCOc1ccccc1OCCN[C@H](C)Cc1ccc(OC)c(S(N)(=O)=O)c1
inactive: outcome [1] | outcome [2] | outcome [3] | outcome [4] | outcome [6] | outcome [9] | outcome [7]

CC(C)(O)c1ccc(C(C)(C)O)cc1
inactive: outcome [1] | outcome [2] | outcome [3] | outcome [4] | outcome [6] | outcome [9] | outcome [7] | Potency [8]

CCCCCCCCCCCBr
inactive: outcome [1] | outcome [2] | outcome [3] | outcome [4] | outcome [5] | outcome [6] | outcome [7] | Potency [8] | outcome [10]

C=CC(C)(CCC=C(C)C)OC(=O)C(C)C (stereo not given)
inactive: outcome [1] | outcome [2] | outcome [3] | outcome [4] | outcome [5] | outcome [6] | outcome [7] | outcome [10]

CC(C)(C)C(=O)CCc1ccc(Cl)cc1
inactive: outcome [1] | outcome [2] | outcome [3] | outcome [4] | outcome [6] | outcome [9] | outcome [7]

BrCCOc1ccccc1
inactive: outcome [1] | outcome [2] | outcome [3] | outcome [4] | outcome [5] | outcome [6] | outcome [7] | outcome [10]

CC(=O)OCC(=O)[C@@]1(O)CC[C@H]2[C@@H]3CCC4=CC(=O)C=C[C@]4(C)[C@H]3[C@@H](O)C[C@@]21C
inactive: outcome [1] | outcome [2] | outcome [3] | outcome [4] | outcome [6] | outcome [9] | outcome [7]

CC(C)OCCO
inactive: outcome [1] | outcome [2] | outcome [3] | outcome [4] | outcome [6] | outcome [9] | outcome [7] | Potency [8] | outcome [10]

CCCCCCC(O)CO (stereo not given)
inactive: outcome [1] | outcome [2] | outcome [3] | outcome [4] | outcome [6] | outcome [9] | outcome [7]

CSC(=O)c1cccc2nnsc12
inactive: outcome [1] | outcome [2] | outcome [3] | outcome [5] | outcome [6] | outcome [9] | outcome [7]

COc1cc2nc(N3CCN(C(=O)C4CCCO4)CC3)nc(N)c2cc1OC (stereo not given)
inactive: outcome [2] | outcome [3] | outcome [4] | outcome [6] | outcome [9] | outcome [7] | Potency [8]

C=CCCCCCCCCOC(C)=O
inactive: outcome [2] | outcome [3] | outcome [4] | outcome [5] | outcome [6] | outcome [7] | Potency [8]

COc1cc(NS(=O)(=O)c2ccc(N)cc2)ncn1
inactive: fluorescence, % of fluorescent control [2] 0.0083% [at 18.6 µM] | activity change [3] 0.0071% [at 18.6 µM] | fluorescence, % of Rose Bengal [5] 0.116% [at 18.6 µM] | fluorescence, % of fluorescent control [6] 0.0187% [at 18.6 µM] | fluorescence, % of fluorescein control [9] 0.0114% [at 18.6 µM] | fluorescence, % of fluorescent control [7] -0.0071% [at 18.6 µM] | Potency [8]

COC(=O)C(c1ccccc1Cl)N1CCc2sccc2C1 (stereo not given)
inactive: outcome [2] | outcome [3] | outcome [4] | outcome [5] | outcome [6] | outcome [7]

N[C@H]1C(O)O[C@H](CO)[C@@H](O)[C@@H]1O (stereo not given in full)
inactive: outcome [2] | outcome [3] | outcome [4] | outcome [5] | outcome [6] | outcome [7]

CCCC(C)C(O)CC (stereo not given)
inactive: outcome [2] | outcome [3] | outcome [6] | outcome [9] | outcome [7] | Potency [8]

O=C1c2ccccc2C(=O)N1CO
inactive: outcome [2] | outcome [3] | outcome [4] | outcome [5] | outcome [6] | outcome [9] | outcome [7] | outcome [10]

CCOC(=O)c1ccc(N(C)C)cc1
inactive: outcome [2] | outcome [3] | outcome [4] | outcome [5] | outcome [6] | outcome [9] | outcome [7] | outcome [10]

CCO/C=C1\N=C(c2ccccc2)OC1=O
inactive: outcome [2] | outcome [3] | outcome [4] | outcome [6] | outcome [7] | Potency [8]

C=CCN(CC=C)CC=C
inactive: outcome [2] | outcome [3] | outcome [5] | outcome [6] | outcome [9] | outcome [7]

Cc1ccc2cccnc2c1
inactive: outcome [2] | outcome [3] | outcome [4] | outcome [6] | outcome [7] | Potency [8] | outcome [10]

CC(=O)c1ccc2ccc3ccccc3c2c1
inactive: outcome [2] | outcome [3] | outcome [4] | outcome [5] | outcome [6] | outcome [7]

CCCCCCCCCCCC(C)=O
inactive: outcome [2] | outcome [3] | outcome [4] | outcome [5] | outcome [6] | outcome [9] | outcome [7] | Potency [8]

C/C=C(\C)C=O
inactive: outcome [2] | outcome [3] | outcome [5] | outcome [6] | outcome [9] | outcome [7]

CN(C)CCc1c[nH]c2ccc(CS(=O)(=O)N3CCCC3)cc12
inactive: outcome [2] | outcome [3] | outcome [6] | outcome [9] | outcome [7]

O=c1c(O)c(O)c1=O
inactive: outcome [2] | outcome [3] | outcome [4] | outcome [5] | outcome [6] | outcome [9] | outcome [7] | Potency [8]
